Laboratory results as given in the supplement of paper PMC10646978.
± gives the standard deviation.

Legend:
Conditions in all cases: modulator concentration 10 µM
[1] = tested on: RAW-Dual (murine macrophage reporter line); assay: NF-kB reporter (SEAP) activity fold change vs agonist alone; higher = enhanced NF-kB activity
Summary of the method: (§1)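 In 384-well plates holding 50 000 RAW-Dual murine macrophage reporter cells per well, compound at 10 μM final was pre-incubated for 1 hour at 37 °C, after which a PRR agonist was added overnight. Supernatant SEAP read with QUANTI-Blue at 620 nm absorbance reported NF-κB, and Lucia luciferase read with QUANTI-Luc luminescence reported IRF. Fold change values come from dividing each reporter signal by the mean of agonist-only control wells on the same plate, averaged over replicate plates with propagated errors.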

[2] = tested on: RAW-Dual (murine macrophage reporter line); assay: IRF reporter (Lucia luciferase) activity fold change vs agonist alone; higher = enhanced IRF activity
Summary of the method: as §1

[3] = tested on: RAW-Dual (murine macrophage reporter line); assay: viability score (confluency relative to resting cells, overnight) (fraction); higher = more viable, active = viable (0.7 or more)
Summary of the method: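 Overnight exposure to 10 μM final compound was carried out on RAW-Dual macrophages in 384-well plates. IncuCyte software generated two confluency masks over all wells imaged with IncuCyte. The viability score gives confluency in relation to resting cells. A compound met the cutoff if each mask exceeded 70% of resting cells.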

[4] = agonist: CpG ODN 1826 0.5 ug/mL

| SMILES | NF-kB reporter [1, 4] | NF-kB reporter ([1]; agonist: LPS 0.1 ug/mL) | NF-kB reporter ([1]; agonist: MPLA […]) | IRF reporter ([2]; agonist: 3'3'-cGAMP 10 ug/mL) | IRF reporter ([2]; agonist: LPS 0.1 ug/mL) | IRF reporter ([2]; agonist: MPLA […]) | viability score [3] |
| --- | --- | --- | --- | --- | --- | --- | --- |
| O=C(CCN1C(=O)c2cccc([N+](=O)[O-])c2C1=O)Nc1ccc(F)cc1 | 1.01 ± 0.13 | 1.02 ± 0.069 | 1.02 ± 0.035 | 0.875 ± 0.082 | 0.958 ± 0.099 | 1.07 ± 0.23 | 1 (active) |
| Cl.NC12CC3CC(CC(C3)C1)C2 | 1.44 ± 0.2 | 1.21 ± 0.38 | 1.04 ± 0.062 | 0.909 ± 0.033 | 1.44 ± 0.24 | 1.12 ± 0.096 | 0.983 (active) |
| CCCCc1ncc(/C=C(\Cc2cccs2)C(=O)O)n1Cc1ccc(C(=O)O)cc1.CS(=O)(=O)O | 1.08 ± 0.081 | 1.11 ± 0.055 | 1.03 ± 0.039 | 0.927 ± 0.062 | 0.973 ± 0.077 | 0.836 ± 0.079 | 1 (active) |
| COCC(C)NC(=O)c1ccc(Cl)c(Cl)c1 (stereo not given) | 1.13 ± 0.12 | 0.926 ± 0.079 | 0.984 ± 0.043 | 0.953 ± 0.034 | 0.966 ± 0.05 | 0.992 ± 0.1 | 0.997 (active) |
| CN1CCC(OC(c2ccccc2)c2ccccc2)CC1.Cl | 0.827 ± 0.31 | 1.17 ± 0.061 | 1.22 ± 0.087 | 0.638 ± 0.025 | 0.967 ± 0.19 | 1.08 ± 0.1 | 0.992 (active) |
| Cn1ccnc1Sc1nc(Nc2cccc(Cl)c2)nc(N2CCOCC2)n1 | 0.519 ± 0.045 | 1.03 ± 0.12 | 1.21 ± 0.13 | 0.474 ± 0.019 | 1.24 ± 0.14 | 1.09 ± 0.23 | 1.01 (active) |
| CCOc1ccc2nc(SC(c3ccccc3)c3ccccc3)sc2c1 | 1.01 ± 0.17 | 0.967 ± 0.099 | 0.974 ± 0.14 | 1.01 ± 0.036 | 1.2 ± 0.18 | 1.04 ± 0.31 | 0.661 (inactive) |
| COc1cccc(-n2c(SCc3ccc(F)cc3)nc3c([nH]c4ccccc43)c2=O)c1 | 0.568 ± 0.034 | 1.14 ± 0.077 | 0.693 ± 0.06 | 0.717 ± 0.033 | 1.33 ± 0.15 | 0.902 ± 0.13 | 0.972 (active) |
| CCOc1cc([C@@H](CS(C)(=O)=O)N2C(=O)c3cccc(NC(C)=O)c3C2=O)ccc1OC | 2.72 ± 0.66 | 0.969 ± 0.058 | 1.69 ± 0.15 | 1.01 ± 0.048 | 1.05 ± 0.12 | 1.14 ± 0.15 | 0.977 (active) |
| C=CCN1C(=O)C(=C2C(=O)N(Cc3ccccc3F)c3ccccc32)SC1=S | 1.09 ± 0.1 | 1.02 ± 0.079 | 1.01 ± 0.062 | 0.904 ± 0.039 | 1.37 ± 0.18 | 1.13 ± 0.19 | 1.01 (active) |
| O=C(C(Cl)Cl)N1CCN(Cc2ccccc2)CC1 | 0.881 ± 0.068 | 0.67 ± 0.077 | 0.709 ± 0.072 | 0.712 ± 0.032 | 1.25 ± 0.18 | 1.28 ± 0.24 | 1.01 (active) |
| CN1CCN2c3ccccc3Cc3ccccc3C2C1.Cl (stereo not given) | 1 ± 0.14 | 1.07 ± 0.34 | 0.835 ± 0.058 | 0.68 ± 0.032 | 1.32 ± 0.3 | 1.2 ± 0.13 | 0.307 (inactive) |
| CCC(C(=O)N1CCN(CCn2ccnc2-c2ccccc2)CC1)c1ccccc1 (stereo not given) | 0.982 ± 0.17 | 0.999 ± 0.14 | 1.24 ± 0.076 | 1 ± 0.13 | 1.04 ± 0.24 | 0.956 ± 0.4 | 0.984 (active) |
| O=Cc1ccc(OC(=O)c2cccc(C(=O)Oc3ccc(C=O)cc3)c2)cc1 | 0.813 ± 0.064 | 0.851 ± 0.052 | 1.02 ± 0.092 | 0.975 ± 0.064 | 1.52 ± 0.088 | 1.69 ± 0.14 | 0.989 (active) |
| Cc1ccc(C23CC4CC(CC(CN)(C4)C2)C3)cc1C.Cl | 0.652 ± 0.44 | 0.309 ± 0.056 | 1.08 ± 0.35 | 0.11 ± 0.0065 | 0.32 ± 0.1 | 0.256 ± 0.11 | 0.51 (inactive) |
| Cc1cc(-n2cc(C(=O)N3CCOCC3)nn2)ccc1F | 1.06 ± 0.33 | 1.1 ± 0.075 | 1.02 ± 0.065 | 0.98 ± 0.045 | 1.01 ± 0.17 | 1.14 ± 0.17 | 0.991 (active) |
| COc1ccc(CN2CCN(c3cc(C)nc4c5c(C)cc(C)nc5nn34)CC2)cc1F | 1.02 ± 0.08 | 0.961 ± 0.071 | 1.06 ± 0.13 | 1.17 ± 0.037 | 1.34 ± 0.18 | 1.42 ± 0.2 | 0.995 (active) |
| Cc1ccc(-c2ncc(Cl)cc2-c2ccc(S(C)(=O)=O)cc2)cn1 | 1.03 ± 0.17 | 1.15 ± 0.33 | 0.973 ± 0.054 | 1.05 ± 0.038 | 1.29 ± 0.4 | 1.37 ± 0.1 | 1 (active) |

| SMILES | NF-kB reporter [1, 4] | NF-kB reporter ([1]; agonist: LPS 0.1 ug/mL) | NF-kB reporter ([1]; agonist: MPLA […]) | IRF reporter ([2]; agonist: 3'3'-cGAMP 10 ug/mL) | IRF reporter ([2]; agonist: LPS 0.1 ug/mL) | IRF reporter ([2]; agonist: MPLA […]) | viability score [3] |
| --- | --- | --- | --- | --- | --- | --- | --- |
| N#CC[C@H](C1CCCC1)n1cc(-c2ncnc3[nH]ccc23)cn1 | 1.4 ± 0.11 | 0.341 ± 0.017 | 0.734 ± 0.074 | 0.269 ± 0.012 | 0.719 ± 0.063 | 0.764 ± 0.074 | 0.979 (active) |
| Cc1cc(CCC(=O)N(C)C2CN(c3ccc4nnc(C)n4n3)C2)ccc1F | 1.11 ± 0.058 | 1.1 ± 0.091 | 0.918 ± 0.046 | 1.19 ± 0.073 | 1.12 ± 0.095 | 1.11 ± 0.16 | 0.979 (active) |
| COc1ccc(C2=CC(c3cc(OC)c(OC)c(OC)c3)n3ncnc3N2)cc1 (stereo not given) | 1.26 ± 0.087 | 1.08 ± 0.066 | 1.22 ± 0.087 | 1.15 ± 0.047 | 1.07 ± 0.07 | 1.27 ± 0.15 | 0.985 (active) |
| O=c1c(O)c(-c2cc(O)c(O)c(O)c2)oc2cc(O)cc(O)c12 | 1.51 ± 0.41 | 0.772 ± 0.04 | 0.968 ± 0.064 | 0.582 ± 0.035 | 0.894 ± 0.23 | 1.01 ± 0.21 | 0.908 (active) |
| Cc1cccc(CSc2nn3c(=O)c(C)nnc3s2)c1 | 1.06 ± 0.086 | 0.937 ± 0.1 | 0.907 ± 0.085 | 0.925 ± 0.031 | 1.25 ± 0.2 | 1.26 ± 0.25 | 1.01 (active) |
| CCN(CC)C(=O)Nc1ccc(OCC(O)CNC(C)(C)C)c(C(C)=O)c1 (stereo not given) [Prestw-1132] | 1.41 ± 0.08 | 1.01 ± 0.062 | 1.16 ± 0.079 | 0.979 ± 0.059 | 1.44 ± 0.15 | 1.29 ± 0.12 | 0.997 (active) |
| Cc1ccc(Nc2nccc(N(C)c3ccc4c(C)n(C)nc4c3)n2)cc1S(N)(=O)=O | 0.71 ± 0.11 | 1.84 ± 0.36 | 2.52 ± 0.16 | 0.146 ± 0.014 | 0.835 ± 0.15 | 1.18 ± 0.14 | 0.78 (active) |
| COc1ccc(C2=NN(C(=O)c3ccc(Br)cc3)C(c3nc4ccccc4[nH]3)C2)cc1 (stereo not given) | 0.994 ± 0.087 | 1.1 ± 0.12 | 0.867 ± 0.07 | 0.92 ± 0.049 | 1.16 ± 0.092 | 1.1 ± 0.34 | 0.986 (active) |
| COc1ccc(S(=O)(=O)N(CC(=O)Nc2ccccc2Br)c2ccc(C)cc2)cc1OC | 0.735 ± 0.067 | 0.773 ± 0.076 | 0.864 ± 0.041 | 0.858 ± 0.086 | 1.04 ± 0.11 | 1.1 ± 0.17 | 1 (active) |
| NC(=O)c1c(NC(=O)CN2C(=O)C(=Cc3ccc(Cl)cc3Cl)SC2=S)sc2c1CCCC2 | 0.936 ± 0.081 | 1.07 ± 0.067 | 0.885 ± 0.058 | 0.841 ± 0.028 | 1.23 ± 0.092 | 1.03 ± 0.29 | 0.997 (active) |
| CC1(C)Cc2ccccc2C(C[N+](=O)[O-])=N1 | 0.899 ± 0.07 | 0.901 ± 0.1 | 1.65 ± 0.61 | 0.963 ± 0.056 | 1.26 ± 0.08 | 1.38 ± 0.13 | 0.997 (active) |
| CN1CCC[C@@H]1CCO[C@](C)(c1ccccc1)c1ccc(Cl)cc1.O=C(O)/C=C/C(=O)O | 1.17 ± 0.29 | 1.01 ± 0.13 | 1.06 ± 0.1 | 0.526 ± 0.021 | 1.28 ± 0.17 | 1.63 ± 0.16 | 0.321 (inactive) |
| Cl.Nc1ccn([C@@H]2O[C@H](CO)[C@@H](O)[C@@H]2O)c(=O)n1 | 1.61 ± 0.12 | 1.13 ± 0.068 | 1.06 ± 0.047 | 0.87 ± 0.13 | 1.03 ± 0.1 | 0.8 ± 0.079 | 0.579 (inactive) |
| CC(C)Sc1ccc(CC(=O)N2C3C=CCC2CC3)cc1 (stereo not given) | 0.963 ± 0.12 | 1.03 ± 0.082 | 1.08 ± 0.1 | 1 ± 0.1 | 1.43 ± 0.11 | 1.38 ± 0.24 | 0.877 (active) |
| C=CC(=O)Nc1cccc(Oc2nc(Nc3ccc(N4CCN(C)CC4)cc3)nc3ccsc23)c1 | 0.0541 ± 0.0029 | 0.0574 ± 0.0052 | 0.184 ± 0.036 | 0.0243 ± 0.0019 | 0.0856 ± 0.0056 | 0.0904 ± 0.035 | 0.0526 (inactive) |
| O=C(Nc1cccc(C(F)(F)F)c1)Nc1cnn(CC2COc3ccccc3O2)c1 (stereo not given) | 0.717 ± 0.05 | 0.934 ± 0.078 | 1.1 ± 0.059 | 0.913 ± 0.051 | 1.08 ± 0.12 | 1.78 ± 0.45 | 0.841 (active) |
| O=C(O)CSCC(=O)NC1CCSC1=O (stereo not given) | 0.824 ± 0.065 | 0.898 ± 0.11 | 1.04 ± 0.12 | 1.01 ± 0.06 | 1.36 ± 0.13 | 1.5 ± 0.15 | 1 (active) |
